In assay [1] the target is Regulator of G-protein signaling 16 (Homo sapiens) (UniProt O15492). Briefly: modulators of RGS–Galpha-o binding, primary screen, biochemical, multiplexed beads, flow cytometry, RGS4/7/8/16/19 (AID 1504).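 Also: fluorescently labeled Galpha-o bound to GDP with aluminium fluoride binding biotinylated RGS beads.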 The settings on record: multiplexed bead flow cytometry, measured here: RGS16 interaction, at 10 µM.
For assay [2], the target named is Regulator of G-protein signaling 19 (Homo sapiens) (UniProt P49795). The description is as above. Particulars: multiplexed bead flow cytometry, measured here: RGS19 interaction, at 10 µM.
Assay [3] addresses Regulator of G-protein signaling 7 (Homo sapiens) (UniProt P49802). Described as above. Particulars: multiplexed bead flow cytometry, measured here: RGS7 interaction, at 10 µM.
Assay [4] deals with Regulator of G-protein signaling 8 (Homo sapiens) (UniProt P57771). Described as above. The settings on record: multiplexed bead flow cytometry, measured here: RGS8 interaction, at 10 µM.
Assay [5] in a line: disruption of biotin probe capture by avidin, counter-screen for RGS protein interaction modulators, biochemical, flow cytometry, bead-based (AID 1783;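 active = inhibition above 50%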;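 also: median green fluorescence of gated singlet beads compared with DMSO control wells; 0% = DMSO wells and 100% = complete loss of bead fluorescence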). The settings on record: streptavidin beads, fluorescein-biotin binding; at 10 µM, stronger effect = higher value.
Assay [6] concerns the target Guanine nucleotide-binding protein G(o) subunit alpha (Homo sapiens) (UniProt P09471). As to the kind of experiment: RGS8-Galphao binding modulators, confirmation, biochemical, multiplexed bead flow cytometry, single concentration (AID 1836; in the data active = binding response below about 72% or above about 130%; inactive = in between;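 also: Galphao activated as GDP AlF4 complex before binding bead RGS8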). Particulars: bead-based flow cytometry RGS8-Galphao binding, fluorescence; at 10 µM; actives lie on both sides.
Assay [7] shares this target. As to the kind of experiment: RGS7-Galphao binding modulators, confirmation, biochemical, multiplexed bead flow cytometry, single concentration (AID 1837; in the data active = response below about 75% or above about 130%; inactive = in between;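 also: fluorescent Galphao activated with GDP and aluminum fluoride binding bead-coupled RGS7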). The settings on record: bead-based flow cytometry RGS7-Galphao binding; at 10 µM; actives lie on both sides.
Assay [8] concerns the target Regulator of G-protein signaling 16 (Homo sapiens) + Guanine nucleotide-binding protein G(o) subunit alpha (Homo sapiens) (UniProt O15492+P09471). Briefly: modulators of RGS16-Galphao protein binding, confirmation, biochemical, single concentration, multiplexed bead flow cytometry (AID 1838; in the data active = response below about 74% or above about 130%; inactive = in between;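 also: Galphao activated as the GDP aluminium fluoride complex binding bead-coupled RGS16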). The settings on record: bead-based flow cytometry, at 10 µM, actives lie on both sides.

Assay [9] deals with Guanine nucleotide-binding protein G(o) subunit alpha (Homo sapiens) (UniProt P09471). Briefly: modulators of RGS4-Galphao protein binding, confirmation, biochemical, single concentration, multiplexed bead flow cytometry (AID 1840; in the data active = binding response below about 74% or above about 130%; inactive = in between). Particulars: at 10 µM, actives lie on both sides.
The target of assay [10] is Guanine nucleotide-binding protein G(o) subunit alpha (Homo sapiens) + Regulator of G-protein signaling 19 (Homo sapiens) (UniProt P09471+P49795). As to the kind of experiment: regulators of RGS19-Galphao binding, confirmation, biochemical, single point, multiplexed bead flow cytometry (AID 1841; in the data active = response below about 50% or above about 160%; inactive = in between;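 also: 100% = no compound control and 0% = blank background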). Particulars: bead-based flow cytometry RGS19-Galphao binding; at 10 µM; actives lie on both sides.

Assay [11] can be described thus: yeast TOR pathway RPL19A-GFP modulators, primary screen, cell-based, S. cerevisiae, multiplex flow cytometry (AID 1862; in the data active = percent of DMSO control GFP below about 86%;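 also: lower values mimic rapamycin by blocking the RPL19A rise seen in DMSO cells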). The settings on record: S. cerevisiae RPL19A-GFP strain, flow cytometry fluorescence, 3 h; at 10 µM; stronger effect = lower value.
The nature of assay [12]: modulators of MEP2-GFP levels in yeast, primary screen, S. cerevisiae, multiplex flow cytometry (AID 1867).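 Also: median GFP channel fluorescence of barcode-gated MEP2-GFP cells measured by flow cytometry.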 Particulars: S. cerevisiae MEP2-GFP strain, 3 h, at 10 µM, stronger effect = higher value, 100% means same as DMSO wells.
Assay [13] can be described thus: modulators of CIT2-GFP expression in yeast, primary screen, S. cerevisiae, GFP fusion, multiplex flow cytometry (AID 1870;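 active = percent response above a set limit, the screen-wide mean plus 3 SD, cut at about 130% in these data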;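 also: barcoded CIT2-GFP strain pooled with four other GFP strains with rapamycin as positive control; median GFP fluorescence per well over plate mean of DMSO wells so 100% = DMSO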). Particulars: 3 h, at 10 µM, stronger effect = higher value.
Assay [14] in a line: modulators of LAP4-GFP expression in yeast, primary screen, S. cerevisiae, multiplex flow cytometry (AID 1873;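 active = GFP signal, as percent of the solvent control, above the screen mean plus 3 SD, about 149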). Particulars: 3 h, at 10 µM, stronger effect = higher value.
The nature of assay [15]: modulators of AGP1-GFP expression in yeast TOR pathway, primary screen, cell-based, multiplex flow cytometry, S. cerevisiae (AID 1887;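 active = GFP signal above the screen-wide mean plus 3 SD, that is over about 124.5% of the solvent control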;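 also: AGP1-GFP fusion strain of S. cerevisiae within a five-strain barcoded multiplex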). The settings on record: 3 h, at 10 µM, stronger effect = higher value.
Assay [16] can be described thus: RPL19A-GFP modulators, yeast TOR pathway, confirmation, cell-based, S. cerevisiae, flow cytometry, cherry picks, mother/daughter gates (AID 2270;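 active = GFP response below 50% of the DMSO control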). The settings on record: S. cerevisiae RPL19A-GFP strain, 3 h, at 10 µM, stronger effect = lower value, 100 = same GFP as DMSO wells.
Assay [17] can be described thus: LAP4-GFP expression modulators in yeast, confirmation, cell-based, cherry picks, flow cytometry, mother/daughter gates (AID 2271;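 active = GFP response above 150% of the DMSO control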;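 also: ratio of sample to DMSO plate mean so 100% equals DMSO level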). Particulars: S. cerevisiae LAP4-GFP strain, 3 h, at 10 µM, stronger effect = higher value, 100 means same as DMSO control.
A short description of assay [18]: modulators of MEP2-GFP levels in yeast, confirmation, S. cerevisiae, flow cytometry GFP, cherry picks (AID 2272;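 active = GFP response above 150% of the DMSO control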;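 also: ratio of well signal to plate DMSO mean so 100% equals DMSO level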). Particulars: S. cerevisiae MEP2-GFP strain, 3 h, at 10 µM, stronger effect = higher value.
Assay [19] can be described thus: modulators of CIT2-GFP expression in yeast, confirmation, S. cerevisiae, GFP fusion, cherry picks, mother/daughter gates (AID 2274;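 active = GFP response above 150% of the DMSO level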). Particulars: S. cerevisiae CIT2-GFP strain, flow cytometry, 3 h, at 10 µM, stronger effect = higher value.
A short description of assay [20]: inhibitors of CD8+ T cell-vesicle binding, pilot screen, LFA-1/ICAM-1 modulator project, MLPCN validation set, flow cytometry (AID 2523;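 active = response below a set limit, under 55% cells CD8-positive and vesicle-bound, and CD8 cells' 90th-percentile brightness under 279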;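 as to vesicle binding response: mean PE anti-B7-1 fluorescence of CD8+ cells relative to row control; 100% = QL9-loaded vesicles with DMSO vehicle in the same plate row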). The settings on record: 2C mouse CD8+ T cells, at 7 µM, stronger effect = lower value; double positive events: measured here: CD8+/vesicle+ event percentage.
The mark [21] stands for this setting: measured here: daughter cell gate.
Where [22] appears, read: measured here: mother cell gate.
Where [23] appears, read: measured here: daughter cell gate response.
[24] abbreviates: measured here: mother cell gate response.

The structures appear in SMILES notation. Records with an inconclusive call do not appear. This is one part of the list. The source made the active and inactive calls.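 The calls were made as follows, unless noted: active = GFP response, as percent of the DMSO control, above the screen-wide mean plus 3 SD, about 139; inconclusive = no response measured because the compound's own fluorescence interfered; inactive = the rest.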

Guanine nucleotide-binding protein G(o) subunit alpha (Homo sapiens), sequence (P09471 whole entry, looked up): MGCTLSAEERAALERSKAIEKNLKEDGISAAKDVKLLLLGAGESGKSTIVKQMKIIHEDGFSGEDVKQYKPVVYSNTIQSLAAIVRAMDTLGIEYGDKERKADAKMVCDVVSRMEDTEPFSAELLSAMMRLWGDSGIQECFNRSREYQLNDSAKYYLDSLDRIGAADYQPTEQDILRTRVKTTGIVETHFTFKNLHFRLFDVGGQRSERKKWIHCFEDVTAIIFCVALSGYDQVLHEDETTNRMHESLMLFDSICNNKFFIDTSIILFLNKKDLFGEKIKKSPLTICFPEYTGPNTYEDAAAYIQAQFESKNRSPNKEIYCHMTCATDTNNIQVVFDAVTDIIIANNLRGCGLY
Guanine nucleotide-binding protein G(o) subunit alpha (Homo sapiens) + Regulator of G-protein signaling 19 (Homo sapiens), sequence (P09471 whole entry, looked up): as above
Guanine nucleotide-binding protein G(o) subunit alpha (Homo sapiens) + Regulator of G-protein signaling 19 (Homo sapiens), sequence (P49795 whole entry, looked up): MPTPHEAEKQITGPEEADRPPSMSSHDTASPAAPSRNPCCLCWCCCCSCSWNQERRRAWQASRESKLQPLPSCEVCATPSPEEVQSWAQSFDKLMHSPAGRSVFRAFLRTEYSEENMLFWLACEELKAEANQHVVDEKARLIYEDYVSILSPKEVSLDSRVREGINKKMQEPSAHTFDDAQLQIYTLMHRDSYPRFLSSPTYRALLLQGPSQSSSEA
Regulator of G-protein signaling 16 (Homo sapiens) + Guanine nucleotide-binding protein G(o) subunit alpha (Homo sapiens), sequence (O15492 whole entry, looked up): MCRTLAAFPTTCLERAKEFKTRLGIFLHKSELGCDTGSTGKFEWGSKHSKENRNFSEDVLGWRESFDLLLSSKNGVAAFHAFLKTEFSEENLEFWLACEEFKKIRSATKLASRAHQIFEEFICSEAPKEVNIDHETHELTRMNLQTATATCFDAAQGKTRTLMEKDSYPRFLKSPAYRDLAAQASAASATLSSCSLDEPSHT
Regulator of G-protein signaling 16 (Homo sapiens) + Guanine nucleotide-binding protein G(o) subunit alpha (Homo sapiens), sequence (P09471 whole entry, looked up): as the sequence (P09471 whole entry, looked up) above

Regarding `COc1cccc(C(=O)NCCSc2ccc(Br)cc2)c1`, in assay [1], the RGS16–Galpha-o binding response amounted to 11.1%. The compound further gave an RGS19–Galpha-o binding response in [2] of 1100%. For the same compound, the RGS7–Galpha-o binding response in assay [3] was determined as 16.5%. In assay [4], the RGS8–Galpha-o binding response amounted to 20.7%. In assay [5], the inhibition is -0.2% (inactive). The figures for the binding response (% of control) in assay [6] and in assay [9] were 103% (inactive) and 104% (inactive), respectively. Also, the response (percent of control binding) in assay [7] was 106% (inactive); in [10] it was 83.7% (inactive). Also, in assay [8], the response (% of control binding) was 104% (inactive).
In the case of `CC(=O)OCC(=O)[C@@]1(O)CC[C@H]2[C@@H]3CCC4=CC(=O)CC[C@]4(C)[C@H]3[C@@H](O)C[C@@]21C`, in assay [11], the percent of DMSO control GFP was 101% (inactive). The GFP response vs DMSO in assay [12] is 104% (inactive); in assay [14], 97.3% (inactive); in assay [16], 95.8% (inactive); in [16] (setting [21]), 97.1%; in assay [16] (setting [22]), 97.7%; in assay [18], 100% (inactive). In addition, the percent response of DMSO control in assay [13] is 96.6% (inactive). In addition, the GFP response, % of DMSO is 103% (inactive) in [15], 99.7% (inactive) in [19], 101% in [19] (setting [21]) and 98.5% in assay [19] (setting [22]). Further, the figures for the GFP response relative to DMSO in assay [17], in [17] (setting [23]) and in assay [17] (setting [24]) were 96.7% (inactive), 99.2% and 95.1%, respectively. Further, the double positive events in [20] came out at 62.5%. In addition, the vesicle binding response in assay [20] was 4910% (inactive).
Consider `COc1ccc(CCNC(=O)c2cc3sccc3n2C)cc1OC`, for which the inhibition in assay [5] was 0.7% (inactive). Further, the binding response (% of control) in assay [6] is 103% (inactive); in assay [9], 102% (inactive). The response (percent of control binding) in assay [7] was 106% (inactive); in assay [10], 114% (inactive). In addition, in [8], the response (% of control binding) was 103% (inactive).
Take `C1COC(NC(C2CC2)C2CC2)=N1`: the percent of DMSO control GFP in [11] was 89.3% (inactive). Further, the GFP response vs DMSO was 148% (active) in assay [12]; 85.3% (inactive) in [14]; 96% (inactive) in assay [16]; 97.1% in [16] (setting [21]); 97.6% in assay [16] (setting [22]); 96.2% (inactive) in [18]. The percent response of DMSO control in assay [13] is 110% (inactive). The GFP response, % of DMSO in assay [15] was 94.5% (inactive); in assay [19], 98.3% (inactive); in [19] (setting [21]), 101%; in assay [19] (setting [22]), 97.3%. For the same compound, the figures for the GFP response relative to DMSO in [17], in assay [17] (setting [23]) and in assay [17] (setting [24]) were 95.4% (inactive), 96% and 95.1%, respectively. The double positive events in assay [20] was 64.4%. Moreover, in assay [20], the vesicle binding response was 227% (inactive).
In the case of `COc1ccccc1-n1c(-c2cc(-c3ccco3)[nH]n2)n[nH]c1=S`, the RGS16–Galpha-o binding response in assay [1] is -1.14%. Further, the RGS19–Galpha-o binding response in assay [2] is 531%. Moreover, in assay [3], the RGS7–Galpha-o binding response is -527%. Also, the RGS8–Galpha-o binding response in assay [4] turned out to be 6.3%. In addition, in [5], the inhibition is 0.5% (inactive). Besides, the figures for the binding response (% of control) in assay [6] and in assay [9] were 83.6% (inactive) and 98.3% (inactive), respectively. Besides, the response (percent of control binding) was 99.5% (inactive) in [7] and 68.6% (inactive) in [10]. Besides, the response (% of control binding) in [8] was 82.6% (inactive).
In the case of `CC(=O)OCC(=O)[C@H]1CC[C@H]2[C@@H]3CCC4=CC(=O)CC[C@]4(C)[C@H]3CC[C@]12C`, the percent of DMSO control GFP in assay [11] is 89.1% (inactive). For the same compound, the GFP response vs DMSO is 103% (inactive) in assay [12]; 73.2% (inactive) in assay [14]; 95.8% (inactive) in assay [16]; 96.7% in assay [16] (setting [21]); 96.5% in [16] (setting [22]); 97.5% (inactive) in assay [18]. Moreover, the percent response of DMSO control in [13] was 108% (inactive). The GFP response, % of DMSO in assay [15] was 86.3% (inactive); in [19] it was 97.8% (inactive); in assay [19] (setting [21]), 98.3%; in assay [19] (setting [22]) it was 99.1%. Besides, the GFP response relative to DMSO in assay [17] is 103% (inactive); in [17] (setting [23]) it was 99.3%; in assay [17] (setting [24]), 106%. The compound also gave a double positive events in assay [20] of 52.1%. Also, in [20], the vesicle binding response is 113% (inactive).

The values above are taken from PubChem BioAssay.
